Measurements taken from PubChem BioAssay (NCATS).
Results filed as inconclusive are left out. Entries that show only a call come without a potency. The source made the active and inactive calls. Calls come from the whole dose curve; as a rule, active = well fitted inhibition curve with a large enough effect; inconclusive = small, poorly fitted or top-dose-only effect; inactive = no such curve, though single readings can be large or run the other way.

These compounds were tested against Retinaldehyde dehydrogenase 3 (Homo sapiens) (UniProt P47895) (assay: qHTS for Inhibitors of the Aldehyde Dehydrogenase Family (ALDH1A3) Primary screen (AID 2061315)). Details: ALDH inhibition qHTS; series mostly up to 56 µM.

Which Potency does the source give for `CCCn1c(-c2ccc(F)cc2)nc2c(NCCN3CCSCC3)nc(C)nc21` here?
Its Potency is “inactive”.

`CCn1c(-c2nonc2N)nc2c(C#CCO)ncc(OCCCN)c21` was tested. Which Potency did it give?
Its Potency is “inactive”.

`CC1(C)CC[C@]2(C(=O)OC3OC(CO)C(O)C(O)C3O)CC[C@]3(C)C(=CCC4[C@@]5(C)CC[C@H](OC6OC(C(=O)O)C(O)C(O)C6O)C(CO)(CO)C5CC[C@]43C)[C@@H]2C1` (some centres undefined) was tested. Which Potency did it give?
Its Potency is “inactive”.

For `Cc1ccc(OCCn2c(CCNC(=O)c3ccc4ccccc4c3)nc3ccccc32)cc1`, which Potency is on record?
Its Potency is “inactive”.

For `N#Cc1nc(-c2cccc3ccccc23)oc1N`, which Potency is on record?
Its Potency is “inactive”.

Which Potency does the source give for `CCN1CCC[C@@H]1CNC(=O)c1ccc2c(c1)NC(=O)/C(=C/c1ccccc1F)S2` here?
Its Potency is “inactive”.

With `CCCn1c(C)nc2c(NCCCN(CCO)CCO)nc(C)nc21` as the compound, how does the Potency read?
Its Potency is “inactive”.

How did the Potency turn out when `O=C(Cn1cc(CNC(=O)C2CCCCC2)nn1)Nc1cc(C(F)(F)F)ccc1Cl` was run?
The Potency was “inactive”.

How did the Potency turn out when `Cc1cc2c(s1)c1cnn(Cc3ccc(C)c(F)c3F)c(=O)c1n2C` was run?
The Potency was “inactive”.

Which Potency does the source give for `O=C1CCCC2=C1C(c1ccncc1)N=C(Nc1nc3ccccc3o1)N2` (centres undefined) here?
The Potency was “inactive”.

For `Cc1noc(C)c1-c1ccc2ncnc(NCC3CCCCN3C)c2c1` (centres undefined), which Potency is on record?
Its Potency is “inactive”.

With `Oc1ccc(CCc2ccccc2)c2cccnc12` as the compound, how does the Potency read?
Its Potency is “inactive”.

`CC(=O)O[C@H]1C(=O)[C@@]2(C)[C@H]([C@H](OC(=O)c3ccccc3)[C@]3(O)C[C@H](OC(=O)[C@H](O)[C@@H](NC(=O)c4ccccc4)c4ccccc4)C(C)=C1C3(C)C)[C@]1(OC(C)=O)CO[C@@H]1C[C@@H]2O` was tested. Which Potency did it give?
Its Potency is “inactive”.

For `C=CCc1cccc(CNc2ccc(S(=O)(=O)Nc3nccs3)cc2)c1O`, which Potency is on record?
The Potency was “inactive”.
